Data reported in PubChem BioAssay AID651821 (The Scripps Research Institute Molecular Screening Center, 2012).
Screen size: about 370,000 compounds; about 4,700 (1.3%) were called active. The sample as a whole holds a higher share of actives than the screen did. Values without a mark were called inactive.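 Rule for the calls: active = inhibition above the plate cutoff, the mean of all test compounds on that plate plus 3 SD (cut at about 35% in these data); inactive = the rest.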

Test: small molecules binding CAG repeat RNA – biochemical, fluorescence, primary screen (AID 651821);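 note: 0% = DMSO alone and 100% = 100 µM mitoxantrone as full dye displacement; higher means more dye released from RNA so lower well fluorescence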
Details: r(CAG) RNA repeat, TO-PRO-1 dye displacement fluorescence; at 3 µM; stronger effect = higher value

Row | SMILES | inhibition
1 | CCOC(=O)c1oc2c(CN3CCN(C)CC3)c(O)ccc2c(=O)c1-c1ccc(Br)cc1 | -3.79%
2 | O=C(COc1ccccc1Cl)Nc1ccc(C(=O)c2ccc(C(=O)O)cc2)cc1 | 41.2% (active)
3 | CCN(CC)S(=O)(=O)c1ccc(Cl)c(C(=O)NC(C)C(c2cccs2)N2CCCC2)c1 (configuration not stated) | -3.47%
4 | O=C(O)c1ccc(NC(=O)c2ccc(COc3ccc(Cl)cc3)o2)cc1 | 22.1%
5 | O=C(O)C1CC=C(Cl)CC1C(=O)NCc1ccccc1 (configuration not stated) | 1.32%
6 | COP(=O)(O)CNC(=O)OCc1ccccc1 | 3.7%
7 | COc1cc(NC(=O)COc2ccccc2Cl)ccc1NC(=O)C(C)C | -5.61%
8 | COc1ccc(-c2nn(-c3ccccc3)cc2/C=C\C(=O)Nc2ccc(C(=O)O)cc2)cc1 | 83.7% (active)
9 | CCOC(=O)C1C(C)C(C(C)(C)C)N(S(=O)(=O)c2ccc(C)cc2)C1c1ccccc1 (configuration not stated) | 1.44%
10 | Cc1cc(C)cc(OCC(=O)Nc2ccc(N3CCOCC3)cc2N2CCOCC2)c1 | -4.13%
11 | COc1ccc(NC(=O)C(c2ccncc2)n2c(=O)c(-c3cc4ccccc4[nH]3)nc3ccccc32)cc1 (configuration not stated) | 19.9%
12 | O=C1Oc2ccccc2C(=O)/C1=C/c1ccccc1O | 51% (active)
13 | C=CCn1c(C2CC(=O)N(c3ccc(C)cc3)C2)nc2ccccc21 (configuration not stated) | -6.52%
14 | CCN1CCN(C(=O)N[C@@H](C(=O)N[C@@H]2C(=O)N3C(C(=O)O)=C(CSc4nnnn4C)CS[C@H]23)c2ccc(O)cc2)C(=O)C1=O | 8.44%
15 | O=C(NCc1cccs1)C1CCN(S(=O)(=O)c2ccccc2[N+](=O)[O-])CC1 | 7.31%
16 | CCOc1ncccc1C(=O)Nc1ccc(S(=O)(=O)Nc2nc(C)cc(C)n2)cc1 | 16.8%
17 | COC[C@@H]1CCCN1c1ccc2c(c1)O[C@H](C)CCN(C1CC1)S2(=O)=O | 0.67%
18 | O=S1(=O)c2c(NCc3ccco3)cccc2Oc2ccccc2CN1Cc1cn(Cc2cccc(C(F)(F)F)c2)nn1 | 13.6%
19 | O=C(CSc1nnc(-c2ccccc2)n1Cc1ccco1)Nc1ccccc1-c1ccccc1 | 5.56%

Row | SMILES | inhibition
20 | Cc1cc(=O)[nH]c(SCC(=O)Nc2ccc(Cl)cc2C)n1 | 4.47%
21 | Cc1cc(Br)cn2c(Cc3ccccc3C(F)(F)F)c(-c3ccc(C#N)cc3)nc12 | 7.42%
22 | CCOc1c(Br)cc(/C=C2\C(=O)N(CCC#N)N=C2C)cc1OC | 16.2%
23 | CCOC(=O)c1ccc(N/C(=N/S(=O)(=O)c2ccccc2)c2ccccc2)cc1 | 0.82%
24 | CCC(Oc1ccccc1C)C(=O)Nc1ccc(S(=O)(=O)Nc2cc(C)on2)cc1 (configuration not stated) | 20.8%
25 | CCN(CC)CCn1c2c(c(SCC(=O)Nc3nc4ccccc4s3)nc1=O)CCCC2 | -6.14%
26 | CCCCNC(=O)C[C@H]1C[C@@]2(C(=O)OC)C(=C[C@H](COCc3ccccc3)O[C@@H]2C)N(Cc2ccc(Cl)cc2Cl)C1=O | 8.58%
27 | CC(C)NC(=O)c1ccc(Sc2ccccc2)c([N+](=O)[O-])c1 | -3.38%
28 | Cc1ccc(Cc2nnc(SCC(=O)Nc3ccc(C)cc3C)[nH]c2=O)cc1 | 10.1%
29 | CCCCCN1CCCCC(NC(=O)C(C)CCC)C1=O (configuration not stated) | -0.91%
30 | CCCCCCCCN1C(=O)[C@@H](CC(=O)N2CCN(C(=O)OCC)CC2)C[C@@]2(C(=O)OC)C1=C[C@H](C1CCCC1)O[C@@H]2C | 5.15%
31 | C[C@@H](NC(=O)c1ccccc1OCC(=O)Nc1ccc(I)cc1)C(=O)N(C)Cc1ccccc1 | 5.02%
32 | CSC1=NN(c2ccccc2)CN(c2ccccc2)N1C | 0.22%
33 | O=C(O)CC/C(=C\c1cc2c(cc1Br)OCO2)c1nc2ccccc2s1 | 38.8% (active)
34 | CC1(C(=O)NS(=O)(=O)Cc2cccc(Cl)c2)CCN1C(=O)Cc1ccc(Cl)cc1Cl (configuration not stated) | 42.9% (active)
35 | CC(C)NC(=O)/C(C#N)=C\c1ccc(N(C)C)c(Br)c1 | -7.35%
36 | COc1ccc(OC)c(NC(=O)CSc2nc(-c3ccccc3)cc(=O)[nH]2)c1 | 37.5% (active)
37 | Cc1cc(C)cc(OCC(=O)NCc2cc(C)nc3ccccc23)c1 | -3.64%
38 | CC(C)(C)c1ccc(S(=O)(=O)NC(=O)C2(C)CCN2C(=O)CC2CC2)cc1 (configuration not stated) | 5.41%

Row | SMILES | inhibition
39 | O=C(Nc1ccc(S(=O)(=O)Nc2nccs2)cc1)c1cc(-c2ccncc2)nc2ccccc12 | 47.9% (active)
40 | Cc1cc(C)c(C#N)c(SCc2ccc3c(c2)OCO3)n1 | 4%
41 | O=C(N[C@@H](Cc1c[nH]c2ccccc12)C(=O)O)OCC1c2ccccc2-c2ccccc21 | 59.4% (active)
42 | CCOCCCNC(=O)C(NC(=O)Cc1c[nH]c2ccccc12)c1ccc(OC)cc1 (configuration not stated) | -4.93%
43 | NS(=O)(=O)c1ccc(NC2=CC(c3ccc(F)cc3)N(c3ccc(S(N)(=O)=O)cc3)C2=O)cc1 (configuration not stated) | 45.7% (active)
44 | Cc1cccc(CS(=O)(=O)c2ncc(Cl)c(C(=O)Nc3ccc(F)cc3)n2)c1 | 2.26%
45 | O=C(CCCCCN1C(=O)C2C3C=CC(C3)C2C1=O)Nc1ccccc1 (configuration not stated) | -0.35%
46 | CSc1nsc(SCC(=O)Nc2cc(C(=O)O)ccc2C)n1 | 7.69%
47 | CCOC(=O)c1cc2cc(-c3c(C(=O)OCC)oc4cc(O)cc(O)c4c3=O)ccc2o1 | 42.5% (active)
48 | Cc1ccc(OCc2nnc(SC/C=C/c3ccccc3)n2Cc2ccco2)cc1 | 5.16%
49 | O=C(COC(=O)c1cc([N+](=O)[O-])ccc1NCc1ccccc1)NC1CCCCC1 | -1.88%
50 | O=S1(=O)c2c(cccc2N2CCSCC2)Oc2ccccc2CN1Cc1cn(Cc2ccc(F)cc2)nn1 | 8.25%
51 | CCCCCCC(=O)Nc1nc(C)c(-c2csc(Nc3cc(Cl)ccc3OC)n2)s1 | 41.8% (active)
52 | Cc1noc(NS(=O)(=O)c2ccc(N3CC(O)=C(c4ccccc4)C3=N)cc2)c1C | 2.76%
53 | COC(=O)[C@]12C[C@H](CC(=O)NCCCN3CCCC3=O)C(=O)N(CCc3ccc(OC)c(OC)c3)C1=C[C@H](COCc1ccccc1)O[C@@H]2C | 3.23%
54 | CCCC1=Nc2cc(C(=O)NCc3ccco3)ccc2Sc2ccccc21 | 2.23%
55 | O=S1(=O)c2ccc(Br)cc2OC[C@H](Cc2ccccc2)N1Cc1cn(Cc2ccccc2)nn1 | 9.1%
56 | O=C(C1CCCN1S(=O)(=O)c1ccccc1)N1CCc2ccccc2C1 (configuration not stated) | 0.6%
57 | CC(=O)Nc1ccc(C(=O)Nc2nc(-c3cc(C)n(Cc4ccccc4)c3C)cs2)cc1 | 51.7% (active)
